For 42 compounds, GFP+ MAC1+ double positive, outcome and normalized GFP-positive differentiation results are on record in PubChem BioAssay AID624256 (NMMLSC, 2012).

About 3,700 (1%) of roughly 360,000 compounds were called active. Another 2% or so got no clear call; they are omitted. This is one part of a sample in which actives are shown more often than they occur.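 Rule for the calls: active = normalized GFP-positive differentiation at or above the plate's own cutoff, the solvent-only control mean plus 3 SD; inconclusive = no clear call, values can overlap the other calls; inactive = the rest.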

A short description of this experiment: HoxA9-arrested leukemia cell differentiation promoters – flow cytometry, MLPCN library, primary screen (AID 624256).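 For GFP+ MAC1+ double positive: cells exposed to compound for four days before flow analysis.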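 For normalized GFP-positive differentiation: cells exposed to compound for four days before flow analysis; 0% = DMSO wells and 100% = fulvestrant positive control at 5 µM.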 The following applies: ER-HoxA9 myeloid progenitors, lysozyme-GFP differentiation, at 10 µM; GFP+ MAC1+ double positive: measured here: differentiation confirmed by MAC1 staining, stronger effect = higher value; normalized GFP-positive differentiation: stronger effect = higher value.
For `CCOc1ccc(C2C(C#N)=C(N)N(N(C)C)C3=C2C(=O)CCC3)cc1` (centres undefined), the GFP+ MAC1+ double positive turned out to be 0.6% and the outcome was inactive.
As for `CCOc1nc(NCCN2CCOCC2)nc(Nc2ccc(C)cc2)n1`, the GFP+ MAC1+ double positive came to 0.6% and the outcome was inactive.
As to `COC(=O)[C@]12CCCCC=C1N(Cc1ccc3c(c1)OCO3)C(=O)[C@H](CC(=O)N1CCOCC1)C2`, the GFP+ MAC1+ double positive stood at 1.1% and the outcome was inactive.
For the compound `Cc1ccc(Nc2cc(C)nc3c(C)ccc([N+](=O)[O-])c23)cc1`, the GFP+ MAC1+ double positive was 8.4% and the normalized GFP-positive differentiation was 156% (active).
For `O=C(NCc1cccnc1)c1cc(C2CCCN(C(=O)CCCc3ccccc3)C2)on1` (centres undefined), the GFP+ MAC1+ double positive was determined as 0.8% and the compound was called inactive.
For `O=C(O)Cc1ccc(-c2ccccc2)cc1`, the GFP+ MAC1+ double positive was 2.6% and the normalized GFP-positive differentiation was 92.4% (active).
As for `CCOC(=O)C1=CCC2C(=O)N(Cc3ccccc3)C(=O)C12` (centres undefined), the GFP+ MAC1+ double positive worked out at 1.7% and the outcome was inactive.
With `O=C(OC1CC2CC1[C@H]1CCCCN1C2=O)N1CCOCC1` (some centres undefined), the GFP+ MAC1+ double positive is 0.9% and the compound was classed as inactive.
The like results for `Cc1cc(NC(C)C)n2c(nc3ccccc32)c1C#N` were, in that order, 1% and “inactive”.
For `O=C(COC(=O)c1ccccc1O)NCc1ccco1`, in that order: 0.8% and “inactive”.
Turning to `Cc1ccc(Cc2c(-c3ccc(Cl)cc3)nc3c4ccccc4ccn23)cc1`, the GFP+ MAC1+ double positive stood at 0.4% and the call was inactive.
For `COc1ccc(/C=C/C(=O)c2c(O)cc(OC)cc2OC)cc1`, in that order: 1.7% and “inactive”.
The like results for `O=C(Nc1ccc(F)cc1)Nc1nnc([C@H]2C[C@H](O)[C@@H](CO)O2)s1` were, in that order, 0.6% and “inactive”.
For the compound `Cc1cccc(CNC(=O)c2sc(=O)n(Cc3ccccc3C)c2C)c1`, the GFP+ MAC1+ double positive came out at 4.1% and the call was inactive.
Take `CCOC(=O)N1CCN(C(=O)c2ccc3c(=O)n(CCc4ccc(OC)c(OC)c4)c(=O)[nH]c3c2)CC1`: the GFP+ MAC1+ double positive is 6.8% and the normalized GFP-positive differentiation was 56% (active).
Consider `CCN1CC(CN(C)Cc2nc(-c3ccc(Cl)cc3)no2)CC1=O` (centres undefined), for which the GFP+ MAC1+ double positive is 0.3% and the call was inactive.
As to `Nc1nc(Nc2ccccc2F)nc(NC2CCCCC2)c1[N+](=O)[O-]`, the GFP+ MAC1+ double positive worked out at 5.3% and the normalized GFP-positive differentiation was 25.3% (active).
For the compound `CNC(=S)NNC(=O)c1oc2nc(-c3ccccc3)cc(-c3ccco3)c2c1N`, the GFP+ MAC1+ double positive amounted to 2.3% and the compound was called inactive.
`O=C(NCc1cccnc1)c1cc(C2CCCCN2C(=O)CCc2ccccc2)on1` (centres undefined): the GFP+ MAC1+ double positive came to 0.7% and the compound was called inactive.
Take `COc1ccc(-c2cc(NC=O)c3ncc(-c4ccccc4)n3c2)cc1OC`: the GFP+ MAC1+ double positive came to 3.3% and the compound was called inactive.
For `Fc1cccc(Cc2c(-c3cccc(Cl)c3)nc3ccc(Br)cn23)c1`, in that order: 0.4% and “inactive”.
For `O=S1(=O)CC(N2CCC(Cc3ccccc3)CC2)CN1Cc1ccccc1` (centres undefined), in that order: 1.3% and “inactive”.
The like results for `COc1ccccc1CNC(=O)c1cc(=O)c2ccccc2o1` were, in that order, 1% and “inactive”.
For `CC(C)(C)CC(=O)Nc1nc(C(N)Cc2ccc(C(F)(F)F)cc2)cs1` (centres undefined), the GFP+ MAC1+ double positive turned out to be 0.2% and the call was inactive.
As to `Cc1cc2oc3ccc(NCCC4CCCN4C)cc3c(=O)c2cc1C` (centres undefined), the GFP+ MAC1+ double positive amounted to 6.6% and the normalized GFP-positive differentiation is 73.2% (active).
For the compound `OCCC#Cc1ccc(N2C(c3ccsc3)=Cc3ccc(F)cc3C2c2c[nH]c3ccccc23)cc1` (centres undefined), the GFP+ MAC1+ double positive is 2% and the normalized GFP-positive differentiation was 16.8% (active).
Turning to `CCc1nc2ccc(C(=O)NC3CCN(Cc4ccccc4)CC3)cn2c1N(C)CCN1CCOCC1`, the GFP+ MAC1+ double positive came out at 1.3% and the outcome was inactive.
For `Cc1ccc(C)c(C(O)c2ncc(-c3cccc4ccccc34)[nH]2)c1` (centres undefined), in that order: 0.8% and “inactive”.
The like results for `CCOc1ccc(Cl)cc1-c1cc(C(=O)NCc2cccs2)[nH]n1` were, in that order, 1.7% and “inactive”.
Consider `COc1ccc(NCCc2ccccn2)cc1`, for which the GFP+ MAC1+ double positive was found to be 0.7% and the outcome was inactive.
Regarding `O=C(CN(c1ccccc1)S(=O)(=O)c1ccc(Cl)cc1)Nc1ccccc1C(=O)N1CCCC1`, the GFP+ MAC1+ double positive turned out to be 17.3% and the normalized GFP-positive differentiation is 34.3% (active).
As for `Nc1ccccc1SC(C[N+](=O)[O-])c1ccccc1` (centres undefined), the GFP+ MAC1+ double positive is 1.1% and the call was inactive.
For `CCc1nc2ccc(C(=O)NCc3ccc(OC)cc3)cn2c1N(CC)Cc1cccc(Br)c1`, the GFP+ MAC1+ double positive is 1.1% and the compound was classed as inactive.
As for `COc1ccc(COC[C@H](CC(C)C)N2CCN(C(=O)c3cccc(C(F)(F)F)c3)CCC2=O)cc1`, the GFP+ MAC1+ double positive is 0.4% and the compound was called inactive.
For the compound `COC(=O)[C@]12CCCCC=C1N(Cc1ccco1)C(=O)[C@H](CC(=O)NCCCCc1ccccc1)C2`, the GFP+ MAC1+ double positive is 0.4% and the outcome was inactive.
On to `CCOC(=O)c1c(-c2ccc(-c3ccccc3)cc2)csc1NC(=O)CCC(=O)O`, for which the GFP+ MAC1+ double positive is 0.3% and the compound was classed as inactive.
For `CC1CCCC(NC(=O)c2cc(S(=O)(=O)N3CCCCC3)ccc2Cl)C1C` (centres undefined), in that order: 1.2% and “inactive”.
The like results for `CCOc1ncccc1C(=O)NCCc1ccc(OC)cc1` were, in that order, 0.2% and “inactive”.
For `CN(C)CCCNC(=O)/C=C/c1ccc(OCc2c(F)cccc2Cl)cc1`, in that order: 0.3% and “inactive”.
In the case of `COC(=O)[C@@]12C[C@@H](CC(=O)NCCCCc3ccccc3)C(=O)N(Cc3ccccc3)C1=CCC(C)(C)C2`, the GFP+ MAC1+ double positive came out at 3.1% and the outcome was inactive.
For `Cc1cccc(-c2cnc(C(O)c3ccc4ccccc4c3)[nH]2)c1` (centres undefined), the GFP+ MAC1+ double positive was found to be 0.2% and the call was inactive.
Consider `COc1ccc(C(O)C(O)(C(=O)OC(C)C)c2ccc(C)cc2)cc1` (centres undefined), for which the GFP+ MAC1+ double positive came to 2.5% and the call was inactive.
